Where a name gives a salt, the structure may show the parent alone.

The record followed here is the supplement of paper PMC11634586.

In the assay the test system is NCI-H1688. Briefly: inhibition of cell viability relative to untreated control (fraction); higher = stronger growth inhibition, active = 0.5 or more. Conditions: 30 µM; 24 h. The method, then: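 Natural product library (TargetMol, 640 compounds) screened on NCI-H1688 SCLC cells at 30 µM for 24 h; viability by CCK-8 absorbance at 450 nm, normalised to untreated control and expressed as inhibition rate (fraction). Compounds with >50% reduction in viability were selected as hits.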
Regarding `O=c1c(-c2ccc(O)cc2)coc2c([C@@H]3O[C@H](CO)[C@@H](O)[C@H](O)[C@H]3O)c(O)ccc12` [Puerarin (Kakonein)], the “inhibition of cell viability” value is 0.109 (inactive).

Turning to `O=C(O)CCCCC1CCSS1` (stereo not given) [Alphalipoic acid], the “inhibition of cell viability” value is 0.0038 (inactive).

On to `CC1(C)CCC[C@](C)([C@H]2CC[C@]3(C)[C@@H]2[C@H](O)C[C@@H]2[C@@]4(C)CC[C@H](O)C(C)(C)[C@@H]4[C@H](O)C[C@]23C)O1` [Panaxtriol], for which the “inhibition of cell viability” value is -0.0145 (inactive).

`Cc1c(C(=O)NCCO)[n+]([O-])c2ccccc2[n+]1[O-]` [Olaquindox]: the “inhibition of cell viability” value was 0.00372 (inactive).

On to `CC[C@H](/C=C/[C@@H](C)[C@H]1CC[C@H]2[C@@H]3CC=C4C[C@@H](O)CC[C@]4(C)[C@H]3CC[C@]12C)C(C)C` [Stigmasterol], for which the “inhibition of cell viability” value is -0.0217 (inactive).

On to `O=c1c2ccccc2nc2n1CCc1c-2[nH]c2ccccc12` [Rutaecarpine], for which the “inhibition of cell viability” value was -0.128 (inactive).

Consider `COc1ccc2cc1Oc1ccc(cc1)C[C@H]1c3cc(c(OC)cc3CCN1C)Oc1c(O)c(OC)cc3c1[C@H](C2)N(C)CC3` [Fangchinoline], for which the “inhibition of cell viability” value is 0.969 (active).

For `COc1ccc(-c2cc(=O)c3c(OC)c(OC)c(OC)c(OC)c3o2)cc1OC` [Nobiletin], the “inhibition of cell viability” value was 0.293 (inactive).

For the compound `C=C1CC[C@H]2C(=C)CC[C@H]3C(=C)C(=O)O[C@@H]3[C@@H]12` [Dehydrocostus Lactone], the “inhibition of cell viability” value was 0.992 (active).

`OC[C@@H](O)[C@H](O)[C@H](O)[C@@H](O)CO` [Dulcitol]: the “inhibition of cell viability” value was -0.284 (inactive).

With `C[C@H](CC[C@@H](O[C@@H]1O[C@H](CO[C@@H]2O[C@H](CO)[C@@H](O)[C@H](O)[C@H]2O)[C@@H](O)[C@H](O)[C@H]1O[C@@H]1O[C@H](CO)[C@@H](O)[C@H](O)[C@H]1O)C(C)(C)O)[C@H]1CC[C@@]2(C)[C@@H]3CC=C4[C@@H](CC[C@H](O[C@@H]5O[C@H](CO[C@@H]6O[C@H](CO)[C@@H](O)[C@H](O)[C@H]6O)[C@@H](O)[C@H](O)[C@H]5O)C4(C)C)[C@]3(C)[C@H](O)C[C@]12C` [Mogroside V], the “inhibition of cell viability” value was 0.121 (inactive).

Regarding `CCCCOC(=O)c1ccc(O)cc1` [Butylparaben], the “inhibition of cell viability” value is 0.197 (inactive).

In the case of `C=CC[C@@H]1/C=C(\C)C[C@H](C)C[C@H](OC)[C@H]2O[C@@](O)(C(=O)C(=O)N3CCCC[C@H]3C(=O)O[C@H](/C(C)=C/[C@@H]3CC[C@@H](O)[C@H](OC)C3)[C@H](C)[C@@H](O)CC1=O)[C@H](C)C[C@@H]2OC` [Tacrolimus (FK506)], the “inhibition of cell viability” value was 0.0216 (inactive).

With `O=C(O)c1cc(O)c2c(c1)[C@@H]([C@H]1c3cc(C(=O)O)cc(O)c3C(=O)c3c(O[C@@H]4O[C@H](CO)[C@@H](O)[C@H](O)[C@H]4O)cccc31)c1cccc(O[C@@H]3O[C@H](CO)[C@@H](O)[C@H](O)[C@H]3O)c1C2=O` [Sennoside B], the “inhibition of cell viability” value is -0.103 (inactive).

Consider `COc1ccc([C@@H]2CC(=O)c3c(O)cc(O[C@@H]4O[C@H](CO)[C@@H](O)[C@H](O)[C@H]4O[C@@H]4O[C@@H](C)[C@H](O)[C@@H](O)[C@H]4O)cc3O2)cc1O` [Neohesperidin], for which the “inhibition of cell viability” value was 0.00547 (inactive).

`CC(C)=CCC[C@](C)(O[C@@H]1O[C@H](CO)[C@@H](O)[C@H](O)[C@H]1O)[C@H]1CC[C@]2(C)[C@@H]1[C@H](O)C[C@@H]1[C@@]3(C)CC[C@H](O)C(C)(C)[C@@H]3[C@@H](O[C@@H]3O[C@H](CO)[C@@H](O)[C@H](O)[C@H]3O)C[C@]12C` [Ginsenoside Rg1]: the “inhibition of cell viability” value was -0.0362 (inactive).

Take `O=C(O[C@@H]1Cc2c(O)cc(O)cc2O[C@@H]1c1cc(O)c(O)c(O)c1)c1cc(O)c(O)c(O)c1` [(-)-Epigallocatechin Gallate]: the “inhibition of cell viability” value was 0.0795 (inactive).

`COC(=O)C1=CO[C@@H](O[C@@H]2O[C@H](CO)[C@@H](O)[C@H](O)[C@H]2O)[C@@H]2[C@@H](C)[C@@H](O)C[C@H]12` [Loganin]: the “inhibition of cell viability” value was 0.0696 (inactive).

In the case of `CC(C)=CCC[C@](C)(O)[C@H]1CC[C@]2(C)[C@@H]1[C@H](O)C[C@@H]1[C@@]3(C)CC[C@H](O)C(C)(C)[C@@H]3[C@@H](O)C[C@]12C` [Protopanaxatriol], the “inhibition of cell viability” value is -0.051 (inactive).

With `CC(=O)O[C@]1(C)CC[C@@]23C[C@H]1C(C)(C)[C@@H]2CC[C@H]3C` [Cedryl acetate], the “inhibition of cell viability” value is -0.223 (inactive).

As for `CC[C@@H]1C(=O)OC[C@@H]1Cc1cncn1C` [(+)-Pilocarpine hydrochloride], the “inhibition of cell viability” value is 0.197 (inactive).

In the case of `COc1ccc(-c2oc3c(CC=C(C)C)c(O[C@@H]4O[C@H](CO)[C@@H](O)[C@H](O)[C@H]4O)cc(O)c3c(=O)c2O[C@@H]2O[C@@H](C)[C@H](O)[C@@H](O)[C@H]2O)cc1` [Icariin], the “inhibition of cell viability” value is 0.041 (inactive).

In the case of `C[n+]1cccc(C(=O)[O-])c1` [Trigonelline hydrochloride], the “inhibition of cell viability” value was -0.14 (inactive).

Turning to `CC(=O)O[C@H]1C(=O)[C@@]2(C)[C@H]([C@H](OC(=O)c3ccccc3)[C@]3(O)C[C@H](OC(=O)[C@H](O)[C@@H](NC(=O)c4ccccc4)c4ccccc4)C(C)=C1C3(C)C)[C@]1(OC(C)=O)CO[C@@H]1C[C@@H]2O` [Paclitaxel], the “inhibition of cell viability” value was 0.555 (active).

With `CC(C)=CCOc1c2ccoc2cc2oc(=O)ccc12` [Isoimperatorin], the “inhibition of cell viability” value was -0.0286 (inactive).

Consider `C=C(C)[C@@H]1CC[C@]2(C(=O)O)CC[C@]3(C)[C@H](CC[C@@H]4[C@@]5(C)CC[C@H](O)C(C)(C)[C@@H]5CC[C@]43C)[C@@H]12` [Betulinic acid], for which the “inhibition of cell viability” value was 0.622 (active).

`C=C(C)[C@@H]1CC[C@]2(C)CC[C@]3(C)[C@H](CC[C@@H]4[C@@]5(C)CC[C@H](O)C(C)(C)[C@@H]5CC[C@]43C)[C@@H]12` [Lupeol]: the “inhibition of cell viability” value was 0.287 (inactive).

As to `COc1ccc(C[C@H]2COC(=O)[C@@H]2Cc2ccc(O[C@@H]3O[C@H](CO)[C@@H](O)[C@H](O)[C@H]3O)c(OC)c2)cc1OC` [Arctiin], the “inhibition of cell viability” value is 0.0918 (inactive).

Regarding `C/C=C/c1ccc(OC)cc1` [Trans-Anethole], the “inhibition of cell viability” value is -0.146 (inactive).

On to `CC(C)=CCC[C@](C)(O)[C@H]1CC[C@]2(C)[C@@H]1[C@H](O)C[C@@H]1[C@@]3(C)CC[C@H](O)C(C)(C)[C@@H]3CC[C@]12C` [(20S)-Protopanaxadiol], for which the “inhibition of cell viability” value is -0.0275 (inactive).

Take `NC[C@H]1O[C@H](O[C@H]2[C@H](O)[C@@H](O[C@H]3O[C@H](CO)[C@@H](O)[C@H](N)[C@H]3O)[C@H](N)C[C@@H]2N)[C@H](O)[C@@H](O)[C@@H]1O` [Kanamycin sulfate]: the “inhibition of cell viability” value was 0.154 (inactive).

`C/C=C(/C)C(=O)OC(C)(C)[C@@H]1Cc2c(ccc3ccc(=O)oc23)O1` [Columbianadin]: the “inhibition of cell viability” value was 0.338 (inactive).

With `O=c1cc(-c2ccc(O)cc2)oc2cc(O)cc(O)c12` [Apigenin], the “inhibition of cell viability” value is 0.487 (inactive).

For the compound `COc1ccc(CCC(=O)c2c(O)cc(O[C@@H]3O[C@H](CO)[C@@H](O)[C@H](O)[C@H]3O[C@@H]3O[C@@H](C)[C@H](O)[C@@H](O)[C@H]3O)cc2O)cc1O` [Neohesperidin Dihydrochalcone (Nhdc)], the “inhibition of cell viability” value was -0.0245 (inactive).

With `CC(=O)c1ccc(O)c(C(=O)O)c1` [5-Acetylsalicylic acid], the “inhibition of cell viability” value was 0.0598 (inactive).

For `COc1ccc2[nH]cc(CCNC(C)=O)c2c1` [Melatonine], the “inhibition of cell viability” value is 0.177 (inactive).

As for `Nc1ccccc1C(=O)CC(N)C(=O)O` (stereo not given) [Kynurenine], the “inhibition of cell viability” value was -0.292 (inactive).

Consider `O=C(O)/C=C/c1ccc(O)cc1` [p-Coumaric acid], for which the “inhibition of cell viability” value was 0.0191 (inactive).

On to `Cc1ccc(C(C)C)cc2c(C)ccc1-2` [Guaiazulene], for which the “inhibition of cell viability” value is 0.0813 (inactive).

For the compound `CC(=O)O[C@H]1C[C@@]2(C)[C@@H](C[C@@H](O)[C@H]3[C@@]4(C)CC[C@@H](O)[C@@H](C)[C@@H]4CC[C@@]32C)/C1=C(\CCC=C(C)C)C(=O)O` [Fusidine], the “inhibition of cell viability” value is -0.0194 (inactive).
